HCV inh – HCV inhibition. Huh7.5.1 HCVcc-Cre infection, luciferase reporter, 44 h. Potency, µM (doses to about 41.8 µM), for inactives: top-dose activity change, negative = inhibition, most hits filed as inhibitors. 340,000 tested, 3.4% active. AID 651820
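Infectious HCV cell culture screen: compound-treated cells (1,000/well, pre-plated 4 h) are infected with HCVcc-Cre at roughly 0.5 moi and grown 44 h. Infection is quantified by luciferase signal after 15 min substrate incubation at room temperature.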
AmpC no deterg – inhibitors of E. coli AmpC beta-lactamase without detergent | P00811 | AmpC nitrocefin hydrolysis, absorbance 480 nm, 0.0001% Triton | Potency, µM (highest dose often 57.1 µM), without a hit: at the highest dose activity change, negative = inhibition, most hits filed as inhibitors | 330,000 tested, 0.52% active;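 note: plate controls were no compound for no effect and no enzyme for full effect; nearly all actives have a fitted effect of over 20% in size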
Target sequence (P00811 whole entry, looked up): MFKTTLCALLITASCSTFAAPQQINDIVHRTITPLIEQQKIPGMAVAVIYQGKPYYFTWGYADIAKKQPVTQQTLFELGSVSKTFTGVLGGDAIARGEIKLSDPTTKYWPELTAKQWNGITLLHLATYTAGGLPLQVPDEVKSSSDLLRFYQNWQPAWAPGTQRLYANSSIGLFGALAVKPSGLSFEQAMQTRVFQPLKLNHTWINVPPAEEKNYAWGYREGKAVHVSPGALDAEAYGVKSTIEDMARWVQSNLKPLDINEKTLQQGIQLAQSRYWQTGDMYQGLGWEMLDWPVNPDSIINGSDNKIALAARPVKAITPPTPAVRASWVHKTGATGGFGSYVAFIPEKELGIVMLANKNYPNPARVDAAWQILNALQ
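AmpC (5.3 nM in the dispensed reagent) in 20 mM phosphate pH 7.0 with 0.01% (detergent screen) or 0.0001% Triton X-100 was preincubated with compounds for 15 min at room temperature. Nitrocefin was then added from an 800 uM solution, and hydrolysis was followed at 480 nm.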
AmpC detergent – inhibitors of E. coli AmpC beta-lactamase with detergent; 370,000 tested, 0.041% active; AID 485294; Potency, µM (series often up to 114 µM), inactives show at the top dose activity change, negative = inhibition, most hits filed as inhibitors; P00811; AmpC hydrolysis of nitrocefin, absorbance 480 nm, 0.01% Triton;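 note: 0% = no-compound wells and -100% = no-enzyme wells; nearly all actives have a fitted effect of over 25% in size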
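20 mM phosphate pH 7.0 + 0.01% (detergent screen) or 0.0001% Triton X-100; 5.3 nM AmpC reagent; cpd preinc 15 min RT; nitrocefin (800 uM stock) to start; A480 q20 s × 4 min; Activity was normalised to no-enzyme and no-compound control wells.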
AMA1-RON2 inh – disrupts binding of P. falciparum AMA1 to RON2. Potency, µM (highest dose often 58.2 µM), for inactives: top-dose activity change, negative = inhibition, usual class: inhibitors. AID 720542. 360,000 tested, 0.2% active. AlphaScreen AMA1-biotinylated RON2 peptide binding;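 note: 0% = vehicle wells and -100% = peptide control; nearly all actives have a fitted effect of over 45% in size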
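AMA1 (3D7) with his tag at 25 nM final met compounds first, then biotinylated RON2 peptide at 25 nM; detection used donor plus acceptor beads, 10 µg/mL apiece, read by AlphaScreen after 30 min at room temperature.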
Pf growth 96h – inhibits malaria parasite growth, 96 h; P. falciparum luciferase reporter growth, 96 h; Potency, µM (series often up to 28.7 µM), inactives show at the top dose activity change, negative = inhibition, hits mostly inhibitors; 320,000 tested, 6.9% active; AID 504834
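Cell-based qHTS: luciferase-tagged P. falciparum in erythrocytes (2% hematocrit, 0.05% parasitemia final) incubated with compounds for 96 hours, 37 C, 5% CO2; luciferase detection reagent then added and luminescence measured.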
Pf growth 48h – P. falciparum growth inhibition at 48 hours (one generation); P. falciparum luciferase growth in erythrocytes, 48 h; Potency, µM (titrated, usually from 28.7 µM), inactives show at the top dose activity change, negative = inhibition, hits mostly inhibitors; 310,000 tested, 5.9% active
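Luminescence readout; reporter = integrated firefly luciferase in P. falciparum. RBC culture at 2% hematocrit, 0.1% parasitemia final, 37 C/5% CO2; decreased signal taken as growth inhibition.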
* hit, by the source's call; i = inactive; ? = inconclusive; . = not tested or not shown; [ ] = another dose, or the depositor's remark. Sampled rows, rich in hits. Any-hit rate of the full collection: about 11%. Calls come from the whole dose curve; as a rule, active = well fitted curve in the direction sought with a large enough effect; inconclusive = small, poorly fitted or top-dose-only effect, or another doubt; inactive = no such curve, though single readings can be large; an effect the other way counts as inactive or inconclusive. Unless noted, % is set by controls: 0 for no effect and ±100 for the full control effect; potency is the fitted concentration of half-maximal effect.

SMILES | HCV inh | AmpC no deterg | AmpC detergent | AMA1-RON2 inh | Pf growth 96h | Pf growth 48h
Cc1ccccc1Cn1cc(NC(=O)CSc2nc3c(c(C(F)(F)F)n2)CCc2ccccc2-3)cn1 | 13µM* | -27% | -7% | -8% | ? | ?
O=C(NCc1ccccn1)c1nn(-c2ccccc2F)nc1CO | . | . | 26% | . | . | .
COc1cccc(NC(=O)CCC(=O)Nc2cccc(OC)c2)c1 | 6% | -21% | -3% | 3% | 5% | 13%
CCC(=O)N1CCc2cc(S(=O)(=O)NC(Cc3ccccc3)C(=O)NCc3cccc(OC)c3)ccc21 (centres undefined) | . | . | 3% | . | . | .
COC(=O)c1[nH]c2ccc(Br)cc2c1NC(=O)CN1CCCCC1CCO (centres undefined) | ? | -3% | ? | 22% | 5.2µM* | ?
O=S(=O)(c1ccc2c(c1)N(Cc1ccc(Cl)cc1)C1CCCN21)N1CCOCC1 (centres undefined) | -6% | 3% | 6% | -2% | 8.3µM* | ?
O=C(C[n+]1cc(-c2ccccc2)n2c1CCC2)N1c2ccccc2Sc2ccccc21 | -21% | 53% | -1% | -5% | ? | 4.1µM*
CCOC(=O)C1=C(CC)Nc2ccccc2N=C1NC(=O)c1ccc(S(=O)(=O)N2CCOCC2)cc1 | -25% | 3% | 3% | -11% | 15µM* | ?
CCc1ccccc1NC(=O)C(CC)Sc1nc2cc3c(cc2c(=O)n1Cc1ccco1)OCO3 (centres undefined) | ? | 4% | -9% | 11% | i | 15%
Cc1cc2nc(/N=C(\N)NC(=O)N3c4ccccc4Sc4ccccc43)nc(C)c2cc1C | ? | -34% | -10% | -5% | ? | 8.3µM*
CN1CCN(C2CC(=O)N(Cc3ccc(N4CCCC4=O)cc3)C2=O)CC1 (centres undefined) | 0% | -2% | -10% | 0% | 30% | 33%
CCS(=O)(=O)c1nc2ccccc2n1CC(=O)Nc1ccccc1C(=O)OC | . | . | 24% | . | . | .
COC(=O)C1=C(C)N(CCc2cc(OC)c(OC)c(OC)c2)C(=O)N[C@H]1c1ccccc1 | 22% | . | . | -7% | . | .
CCN1c2ccccc2-c2nc(SCC(=O)Nc3cc(F)ccc3F)ncc2S1(=O)=O | . | . | 0% | . | . | .
CNCC(O)Cn1c2c(c3ccccc31)CCCC2 (centres undefined) | 10µM* | 42% | 3% | -8% | 11% | 10µM*
CCSc1nc2c(sc3ccccc32)c(=O)n1C(C)C | -27% | -5% | -2% | 4% | 13µM* | .
COc1ccc(/C=N/NC(=O)C(=O)/C=C2\NC3(CCCC3)Cc3ccccc32)cc1 | 10µM* | -32% | ? | 18%[2.32 µM] | ? | ?
CCCOc1ccccc1OCC(=O)Nc1ccc(S(=O)(=O)N2CCCCC2)cc1 | ? | -19% | -4% | 2% | 10µM* | ?
Cc1ccc(-c2onc(C)c2C)cc1S(=O)(=O)NCc1ccc(N(C)C)cc1 | . | . | 5% | . | . | .
O=c1c2cnn(-c3ccc(F)cc3)c2ncn1Cc1cccnc1 | -10% | 5% | 1% | -2% | 155% | 3%
CN1CCN(c2ccccc2NC(=O)c2cccc(OCc3ccccc3)c2)CC1 | ? | 122% | -1% | -11% | . | 5.2µM*
CCOC(=O)C1=C(Cc2ccc(Cl)cc2)C(=O)c2ccccc2C1=O | 11µM* | -45% | -15% | ? | . | ?
O=C(N/N=C/c1ccccn1)c1ccncc1 | 8% | -13% | -1% | 69% | 39% | 38%
Cc1c(C)c2c(OCC(=O)NCc3ccncc3)cc3c(c2oc1=O)CCC(C)(C)O3 | 4% | -24% | ? | -1% | 2.9µM* | ?
Cc1cccc(NC(=O)CSc2nc(-c3cccs3)cc(C(F)(F)F)c2C#N)c1 | . | . | -3% | . | . | .
SMILES | HCV inh | AmpC no deterg | AmpC detergent | AMA1-RON2 inh | Pf growth 96h | Pf growth 48h
O=C(Nc1ccccc1Cl)C(=O)c1cn(CC(=O)N2CCOCC2)c2ccccc12 | -11% | 93% | -2% | -3% | 12µM* | 139%
Cc1nn(S(=O)(=O)c2ccc(C(C)(C)C)cc2)c(C)c1S(=O)(=O)N1CCCCCC1 | . | . | 13% | . | . | .
COc1ccc(C)cc1NC(=O)c1ccc(CN2CCc3ccccc3C2)cc1 | -21% | -1% | -14% | 3% | 1% | -15%
CC(C)n1nnnc1SCC(=O)NNC(=O)C1CCCCC1 | 14% | -22% | -3% | 49% | 9% | 8%
COc1cccc(/C=C2/CN(C)CC3=C2OC(N)=C(C#N)C3c2cccc(OC)c2)c1 (centres undefined) | ? | 13% | ? | -29% | ? | 13µM*
CCOC(=O)c1cnc(-n2nc(C)cc2C)nc1Nc1ccc(O)cc1 | ? | -12% | 0% | 19% | 2.6µM* | ?
CCOc1cccc(CN(C)CC2CCCN(CCc3ccc(Cl)cc3)C2)c1O (centres undefined) | 5µM* | 72% | -5% | 0% | 1.5µM* | 3.7µM*
Cc1ccc2oc(=O)c3cnn(CC(=O)NCCN4CCOCC4)c3c2c1 | 11% | -2% | ? | 1% | 9.3µM* | 13%
CCc1ccccc1OCC(=O)Nc1cc(S(=O)(=O)N(CC)CC)ccc1N1CCOCC1 | ? | 40% | -2% | 10% | 1.2µM* | 1.3µM*
COC(=O)c1sc2cccc(F)c2c1S(=O)(=O)NCc1ccc(Cl)cc1 | . | . | 10% | . | . | .
CN(C)c1ccc(Nc2nc(N)c3ccccc3n2)cc1 | ? | -22% | -11% | ? | 8.3µM* | ?
CCN1CCS/C1=C\C=C\C1=[N+](CC)CCS1 | 6.3µM* | -3% | ? | 0% | 63% | 0.93µM*
Cc1cccc(/C(N)=N/OC(=O)N2CCOCC2)c1 | ? | -9% | 2% | 2% | 2.6µM* | ?
O=C(NCc1ccc2c(c1)CCN2C(=O)c1ccncc1)c1cccc(Cl)c1 | . | . | 6% | . | . | .
O=C(COCc1cc(-c2cccs2)on1)NCc1ccc(Cl)cc1 | . | . | 3% | . | . | .
CCNC(=O)CC1C(=O)N(c2ccc(F)cc2)C(=O)N1CCC(C)C (centres undefined) | -7% | -15% | -14% | -15% | -20% | 4%
O=C(Nc1ccc(Cl)cn1)C1CCN(S(=O)(=O)c2cccs2)CC1 | 11µM* | -29% | 1% | 18% | 7% | -4%
Cc1ccccc1NC(=O)Cc1nc(COC(=O)c2ccc(S(C)(=O)=O)c([N+](=O)[O-])c2)cs1 | 10µM* | -27% | 8% | 15% | ? | ?
COc1ccc(S(=O)(=O)NCc2nc3nc(C)cc(C)n3n2)cc1 | 10% | . | 19% | -4% | . | .
O=C(NCC(c1cccnc1)N1CCc2ccccc21)c1cccc(Br)c1 (centres undefined) | . | . | 0% | . | . | .

Screening data from PubChem BioAssay.
